Compound activity: PubChem BioAssay, National Center for Advancing Translational Sciences (NCATS)
Rows were chosen to be rich in hits. Some 8.8% of all compounds tested hit in one or more screens of this group.
IL1B secr inh = qHTS for Inhibitors of Inflammasome Signaling: IL-1-beta AlphaLISA Primary Screen; THP-1 LPS/ATP IL-1B secretion, AlphaLISA, 16 h; active compounds read low; activity change, % at 57.5 µM; actives 4.7% (n = 360,000); AID 743279, 2014; in the data active = activity change below about -50%; inconclusive = mostly about -30% to -49%
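THP-1 cells pretreated 1 hr with compounds (up to 57.5 uM final), then stimulated with LPS (250 ng/mL final) plus ATP (1.25 mM final); secreted IL-1B measured by AlphaLISA after 16 hr, decreased signal indicating inhibition.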
HT1080NT lethal = qHTS for induction of synthetic lethality in tumor cells producing 2HG: qHTS for the HT-1080-NT fibrosarcoma cell line; HT-1080-NT fibrosarcoma viability, CellTiter-Glo ATP luminescence, 48 h; Potency, µM (series often up to 46.1 µM), for inactives: at the highest dose activity, negative = less viability, usual class: cytotoxic; actives 1.6% (n = 360,000);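 note: NT is the 2HG producing partner of a matched IDH1 knockdown line; potency is the fitted concentration of half-maximal effect; 0% = DMSO-treated cells and -100% = media-only wells without cells; nearly all actives have a fitted effect of over 55% in size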
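Compounds were tested in concentration-response format on HT-1080-NT cells for 48 hours at 37 degrees C. Cell viability came from CellTiter-Glo luminescence; curves were classified by r2, response magnitude and activity.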
KB-3-1 cytotox = qHTS assay for MDR1-selective chemotherapeutics: Primary screen using the parental adenocarcinoma cell KB-3-1. actives 1.4% (n = 400,000). Potency, µM (top dose mostly 46.1 µM), actives largely listed as cytotoxic. AID 1347075, 2019. KB-3-1 viability, CellTiter-Glo ATP luminescence, 72 h; note: potency is the fitted concentration of half-maximal effect; nearly all actives have a fitted effect of over 60% in size
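Multi-concentration cytotoxicity screen in KB-3-1 cells grown in DMEM lacking phenol red with 10% FBS. After 72 h at 37 °C with compound, ATP-dependent luminescence was recorded.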
HT1080 IDH1KD tx = qHTS for induction of synthetic lethality in tumor cells producing 2HG: qHTS for the HT-1080-IDH1KD cell line; HT-1080 IDH1 knockdown viability, ATP luminescence, 48 h; Potency, µM (doses to about 46.1 µM), for inactives: top-dose activity, negative = toxicity, most hits filed as cytotoxic; actives 2% (n = 360,000); AID 686971, 2013;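 note: potency is the fitted concentration of half-maximal effect; 0% = DMSO wells and -100% = cell-free medium wells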
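Using the IDH1-knockdown HT-1080 line run in the same batch and compound series as the NT line, viability after 48 h at 37 °C was determined by CellTiter-Glo luminescence and expressed as % activity.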
KB-V1 cytotox = qHTS assay for MDR1-selective chemotherapeutics: Primary screen using the drug-selected MDR subline cells KB-V1; Potency, µM (series often up to 46.1 µM), actives largely listed as cytotoxic; KB-V1 MDR cells viability, CellTiter-Glo, 72 h; actives 3.4% (n = 400,000); note: potency is the fitted concentration of half-maximal effect; nearly all actives have a fitted effect of over 60% in size
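Luminescent ATP read-out (CellTiter-Glo, 10 min) measures survival of drug-selected KB-V1 MDR cells after 72 h, 37 degrees C compound exposure. Medium: phenol-red-free DMEM, 10% FBS. Values from fitted concentration-response curves.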
* = called active by the depositor; i = inactive; u = inconclusive; x = no result given. Unless noted, calls come from the whole dose curve; as a rule, active = well fitted curve in the direction sought with a large enough effect; inconclusive = small, poorly fitted or top-dose-only effect, or another doubt; inactive = no such curve, though single readings can be large; an effect the other way counts as inactive or inconclusive. Unless noted, % is set by controls: 0 for no effect and ±100 for the full control effect.

SMILES	IL1B secr inh	HT1080NT lethal	KB-3-1 cytotox	HT1080 IDH1KD tx	KB-V1 cytotox
COc1cccc(CNCCSc2nnnn2C)c1OCc1ccc(F)cc1	x	x	i	x	i
Cc1ccc(S(=O)(=O)Nc2c(NC3CCCCC3)c3ccccc3oc2=O)cc1	u	-1%	u	-9%	i
COc1cnc(-c2ccccn2)nc1Sc1ccccc1Cl	44	u	u	-29%	i
Cc1cc(N2CCCCC2)nc(NCc2ccccc2)n1	-99*	-16%	16µM*	u	u
Cc1cc(C)c(-n2c(SCCS(=O)(=O)c3ccc(F)cc3)n[nH]c2=O)c(C)c1	-97*	u	i	18µM*	i
Nc1nc(SCC(=O)Nc2cc(Cl)c(Cl)cc2Cl)n[nH]1	-52*	12%	i	10%	i
COc1ccc(S(=O)(=O)Nc2noc3ccccc23)cc1OC	0	-5%	u	-11%	i
Brc1ccc2ncnc(Nc3cccc4ccccc34)c2c1	-80*	u	i	u	i
O=C(NC1CCCCC1)C(C1CC1)n1c(=O)c(-c2cc3ccccc3[nH]2)nc2ccccc21 (stereo not drawn)	-2	u	u	-47%	23µM*
CC(=NNC(=S)N1CC2CCC(CC2)C1)c1ccccn1	41	-23%	u	-17%	u
CC1(C)COC(c2ccc(F)c([N+](=O)[O-])c2)=N1	-102*	u	u	u	u
COc1ccc2nc(SCC(=O)NC3CCCC3)c(C)cc2c1	65	u	7.3µM*	5.8µM*	u
Cc1cc(C)c(S(=O)(=O)Nc2ccccc2)c(C)c1	7	1%	i	-7%	18µM*
Cc1ccc(Oc2nnc(-c3ccc(C)cc3)c3ccccc23)cc1	14	14%	u	0%	18µM*
OCC1(Cc2ccccc2)CCN(Cc2ccc(C(F)(F)F)cc2)CC1	-51*	3%	i	-12%	u
CCOc1ccc(NC(=O)C2CCCN(c3ccc(Sc4ccc(C)cc4)nn3)C2)cc1 (stereo not drawn)	x	x	i	x	i
CCc1nc2sc3ccccc3c(=O)c2c(=O)n1Cc1ccco1	-23	u	i	26µM*	i
Cc1c(-c2n[nH]c(=S)n2-c2ccc(Br)cc2)nnn1-c1ccc(Cl)cc1	51	-12%	i	-14%	i
CN(C(=O)c1cccc(Br)c1)C1CCS(=O)(=O)C1 (stereo not drawn)	6	15%	i	11%	i
CCOC(=O)C1CCN(C(=O)c2cc(COc3ccc(OC)c4ccccc34)on2)CC1	0	0%	i	1%	i
COc1cccc(C2=NOC(C(=O)Nc3cccnc3)C2)c1 (stereo not drawn)	24	0%	i	-13%	16µM*
Fc1ccc2nc(C3CCCCN3Cc3nc(CC4CC4)no3)[nH]c2c1 (stereo not drawn)	-65*	-15%	i	-2%	u
CC(C)(C)c1ccc(OCCNC(=S)Nc2ccccc2)cc1	-107*	u	i	16µM*	u
O=C1/C(=C/c2ccccc2)SC(=S)N1CCCC(=O)N1CCCCC1CCO (stereo not drawn)	-59*	-10%	u	-6%	u
Cc1ccc(C(=O)n2c3ccccc3c3ccccc32)cc1	43	u	10µM*	6.5µM*	8.2µM*
CC(=O)c1c(C)[nH]c(C(=O)COC(=O)CCCOc2ccccc2)c1C	8	-3%	i	-3%	i
Cc1ccccc1OCCSc1nc(N(C)C)nc(N(C)C)n1	1	24%	i	5%	i
